Measured values as given in PubChem BioAssay (NCI).
Compounds without any hit were thinned out: in the full panel of roughly 83,000, 20% have a hit.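 Activity criterion: percent growth below 10, measured after cells in 96-well plates were exposed to a single compound concentration for 48 hours.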 Active and inactive are the calls of the source.

Assays:
Experiment in all cases: NCI-60 one-dose screen, 48 h (100 = growth as untreated, 0 = no growth, -100 = all killed)
Details in all cases: 10 µM unless noted
[1] = system: DU-145 prostate
[2] = system: K-562 leukemia
[3] = system: MALME-3M melanoma
[4] = system: MDA-MB-231 breast
[5] = system: SF-268 CNS
[6] = system: SF-295 CNS
[7] = system: SF-539 CNS
[8] = system: UACC-257 melanoma
[9] = system: M14 melanoma
[10] = system: HCT-15 colon
[11] = system: HT29 colon
[12] = system: SNB-75 CNS
[13] = system: SNB-19 CNS
[14] = system: U251 CNS
[15] = system: PC-3 prostate
[16] = system: SK-MEL-5 melanoma
[17] = system: UACC-62 melanoma
[18] = system: LOX IMVI melanoma
[19] = system: SK-MEL-28 melanoma

Measured: growth

CCCCCCCCCCN=C(N)N=C(N)N
inactive: [1] 79.1% | [2] 21.3% | [3] 30.4% | [4] 38.8% | [5] 33.1% | [6] 42.8% | [7] 58.5% | [8] 48.5% | [9] 48.2% | [10] 71.1% | [11] 41.6% | [13] 38.7% | [14] 34.8% | [15] 22.1% | [17] 37.2% | [18] 47.3% | [19] 63.3%
active: [12] 3.65% | [16] 4.63%

Cc1nc2sc(C(=O)Nc3cccc(Br)c3)c(N)c2cc1C(=O)c1ccc(C(F)(F)F)cc1
inactive: [1] 69.3% | [2] 84.2% | [3] 81% | [4] 63.8% | [5] 79.4% | [6] 67.7% | [7] 56.5% | [8] 95.2% | [9] 69.2% | [10] 88.1% | [11] 90.3% | [12] 55% | [13] 82.3% | [14] 58.7% | [15] 70.2% | [16] 91% | [17] 82.7% | [18] 73.3% | [19] 92.1%

COc1cc(OC)cc(C2C3=C(COC3=O)Nc3cc(OC)ccc32)c1 (stereo unspecified)
active: [1] -30.2% | [4] -7.98% | [7] 1.4% | [9] 3.85% | [11] 0.152% | [16] -24.3%
inactive: [2] 11.9% | [3] 71.6% | [5] 18.1% | [6] 10.9% | [8] 45.5% | [10] 11.3% | [12] 40.7% | [13] 36.2% | [14] 16.2% | [15] 29.3% | [17] 36% | [18] 25.8% | [19] 63.5%

CCCCCCCCCCCCC1CCC/C=C\CCC(=O)O1 (stereo unspecified)
inactive: [1] 115% | [2] 101% | [3] 108% | [4] 99.3% | [5] 101% | [6] 103% | [7] 104% | [8] 119% | [9] 95.2% | [10] 101% | [11] 102% | [12] 84.6% | [13] 101% | [14] 110% | [15] 87% | [16] 104% | [17] 101% | [18] 105% | [19] 118%

CN(Cc1ccccc1)c1nc(Cl)c(C2CC(c3ccc(Cl)cc3)=Cc3[nH][nH]c(=O)c32)s1 (stereo unspecified)
inactive: [1] 104% | [2] 42.5% | [3] 104% | [4] 113% | [5] 92.1% | [6] 90.2% | [7] 88.1% | [8] 102% | [9] 107% | [10] 90.1% | [11] 112% | [12] 88.1% | [13] 104% | [14] 93.4% | [15] 79.7% | [16] 88.2% | [17] 89% | [18] 79.9% | [19] 103%

O=C1c2cccnc2C(=O)c2nc3cc(N4CCN(C5CC5)CC4)ccc3nc21
inactive: [4] 15.1% | [5] 12.5% | [15] 11.6%
active: [1] -75.9% | [2] 0.866% | [3] -100% | [6] -88.9% | [7] -99.4% | [8] -84.5% | [9] -91.2% | [10] -58.8% | [11] -21.3% | [12] -64.7% | [13] -81.5% | [14] -32.6% | [16] -98.1% | [17] -98.5% | [18] -46.5% | [19] -76.9%

Clc1cc(Cl)cc(N2N=C(c3cccc(Nc4ccncc4)c3)CC2c2ccc(Br)cc2)c1 (stereo unspecified)
inactive: [1] 35.2% | [3] 23.7% | [4] 57.1% | [5] 77.1% | [6] 36.9% | [7] 76.6% | [8] 79.4% | [9] 108% | [12] 78.3% | [13] 85.8% | [15] 33.3% | [16] 79% | [17] 102%
active: [2] 1.66% | [10] -66.5% | [11] -12.2% | [14] -29.8% | [18] -88.4% | [19] -21.8%

CCc1nc(C)cn1C(=O)OCc1nc2nc(Cl)nc(N3CCOCC3)c2[nH]1
active: [1] -37.3% | [2] 1.14% | [3] -67.8% | [4] -42.9% | [5] -64% | [7] -74.8% | [8] -80.8% | [9] -56.8% | [10] -28.1% | [11] -63.1% | [12] 1.78% | [14] -55.3% | [15] -63.5% | [16] -35.8% | [17] -88.4% | [18] -80.9% | [19] -89.6%
inactive: [6] 79.5% | [13] 55.8%

Cc1c2c(cc[n+]1Cc1ccc(F)cc1)c1ccc(OCc3cccc(F)c3)cc1n2Cc1cccc(F)c1
active: [1] -90.8% | [2] -15.8% | [3] -79.6% | [4] -87.7% | [5] -94.2% | [6] -68.5% | [7] -65.4% | [8] -86% | [9] -82.1% | [11] -74.9% | [12] -88.7% | [13] -90.3% | [14] -89.4% | [15] -44.4% | [16] -99.4% | [17] -98% | [18] -82.7% | [19] -91%
inactive: [10] 54.3%
